Source: PubChem (several laboratories)
PfHsp90 yeast 2 – reduces growth (ATP signal) of yeast expressing P. falciparum Hsp90. 310,000 compounds, 0.32% hits. S. cerevisiae expressing PfHsp90, BacTiter-Glo ATP, 48 h; yeast lacking PDR1 and PDR3 efflux regulators. AID 504621. inhibition, % at 9.4 µM;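 active = every replicate shows inhibition above about 80%, whatever the replicate mean, limit read from the data; inconclusive = mean inhibition reaches the set limit but some replicate falls short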
TIM10 inh – TIM10 yeast growth inhibition. S. cerevisiae TIM10 strain growth, BacTiter-Glo luminescence, 24 h. inhibition, % at 10 µM. 330,000 compounds, 1.4% hits. AID 463195;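 active = inhibition of 40% or more at the single tested concentration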;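 note: wild-type TIM10 isogenic control strain grown at permissive 25 °C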
tim10-1 inh – tim10-1 yeast growth inhibition | S. cerevisiae tim10-1 ts strain growth, BacTiter-Glo, 24 h | inhibition, % at 20 µM | 330,000 compounds, 2.2% hits;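 active = inhibition of at least 40%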;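 note: mutant grown at 25 °C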
tim23-1 inh – tim23-1 yeast growth inhibition; S. cerevisiae tim23-1 growth, BacTiter-Glo luminescence, 24 h; inhibition, % at 20 µM; 330,000 compounds, 1.3% hits; AID 463212;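 active = growth inhibition of the mutant yeast at or above 50%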;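 note: temperature-sensitive mutant grown at 25 °C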
EBI2 antag – antagonists of human EBI2 receptor | P32249 | EBI2 beta-arrestin recruitment, luminescence, 7a,25-OHC stimulated | inhibition, % at 5 µM | 360,000 compounds, 0.81% hits | AID 651636; in the data active = inhibition above about 38%;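 note: enzyme fragment complementation signal reports receptor beta-arrestin coupling in cells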
Target sequence (P32249 whole entry, looked up, the tested form may be a part): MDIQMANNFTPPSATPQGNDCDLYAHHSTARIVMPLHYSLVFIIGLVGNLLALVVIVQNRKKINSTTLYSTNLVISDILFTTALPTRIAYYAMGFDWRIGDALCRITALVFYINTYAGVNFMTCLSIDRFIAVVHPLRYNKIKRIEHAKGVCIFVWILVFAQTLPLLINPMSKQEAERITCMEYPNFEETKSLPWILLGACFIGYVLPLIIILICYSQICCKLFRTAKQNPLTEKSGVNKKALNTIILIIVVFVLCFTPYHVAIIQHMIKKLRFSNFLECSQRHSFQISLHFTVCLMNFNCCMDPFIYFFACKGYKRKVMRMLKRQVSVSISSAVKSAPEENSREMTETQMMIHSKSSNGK
SKKanGAS inh – blocks kanamycin growth of S. pyogenes SKKanGAS strain; AID 1662; 300,000 compounds, 1.3% hits; inhibition, % at 7.5 µM; BacTiter-Glo, 6 h;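 active = mean replicate score, as percent of positive control median, at least 50; inconclusive = mean below 50 but one replicate at or above 50; inactive = mean and every replicate below 50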;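 note: strain carries kanamycin resistance gene driven by streptokinase promoter and grows in 40 µg/ml kanamycin; loss of luminescence reflects streptokinase promoter inhibition or plain growth inhibition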
EBI2 antag conf – confirmation of human EBI2 receptor antagonists | shares compounds with EBI2 antag | EBI2 beta-arrestin luminescence, 7a,25-OHC antagonism | inhibition, % at 5 µM | 2,400 compounds, 29% hits;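 active = inhibition of at least 50%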
EBI2 ag – activates EBI2, counter-screen for EBI2 antagonists | AID 652000 | EBI2-expressing cells, agonist mode, luminescence, 60 min; 0% vehicle, 100% 7α,25-dihydroxycholesterol control | activation, % at 5 µM | shares compounds with EBI2 antag | 2,400 tested, under 10 active;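 active = activation of at least 50%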
bGal cs – counter-screen for EBI2 antagonists: E. coli beta-galactosidase inhibition; shares compounds with EBI2 antag; purified beta-galactosidase, luminescent Galacton Star, 15 min; inhibition, % at 5 µM; 2,400 compounds, 1% hits; AID 652176;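 active = replicate-average signal at least 3 plate SD below neutral wells, shown as high inhibition, flagging enzyme-inhibiting false positives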;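 note: higher means stronger loss of beta-gal luminescence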
A number is an active result; – = inactive; ? = inconclusive; · = no result shown. The list is not random: actives were taken first. Their share in the collection is about 4.7%.

SMILES | PfHsp90 yeast 2 | TIM10 inh | tim10-1 inh | tim23-1 inh | EBI2 antag | SKKanGAS inh | EBI2 antag conf | EBI2 ag | bGal cs
O=C(NCc1ccncc1)C1CCN(S(=O)(=O)c2ccc(F)cc2)CC1 | – | – | – | – | – | – | · | · | ·
CCOc1ccc(C2C(C(=O)c3ccc(C)o3)=C(O)C(=O)N2c2cc(C)on2)cc1OC (stereo not drawn) | – | – | – | – | – | – | · | · | ·
CCOC(=O)C1=CCN(S(=O)(=O)c2ccccc2Cl)C1c1cccc(Br)c1 (stereo not drawn) | · | · | · | · | 56 | · | – | – | –
CCOC(=O)C1=CCN(S(=O)(=O)c2ccccc2C)C1c1cccc(Cl)c1 (stereo not drawn) | · | · | · | · | 61 | · | – | – | –
Cc1ccc(NS(=O)(=O)c2ccc(NC(=O)CN(c3cc([N+](=O)[O-])ccc3C)S(C)(=O)=O)cc2)c(C)c1 | – | – | – | – | 75.2 | – | – | – | –
CCN(C(=O)C1CCN(S(=O)(=O)c2ccc3c(c2)oc(=O)n3C)CC1)c1cccc(C)c1 | – | – | – | – | – | – | · | · | ·
O=C1c2ccccc2NC(c2ccc(O)c(O)c2)N1c1ccccc1Cl (stereo not drawn) | – | – | – | – | – | – | · | · | ·
CCCCC[C@@H](C)N1C[C@@H](COCc2ccccc2)Oc2cc(N3CC[C@@H](O)C3)ccc2S1(=O)=O | · | · | · | · | 45 | · | – | – | –
Cc1ccc(C2=N/C(=C\c3cccs3)C(=O)N2Nc2ccccc2)cc1 | – | – | – | – | – | – | · | · | ·
CC(=O)Nc1ccc(S(=O)(=O)N2CCC(C(=O)c3ccc(Cl)cc3)CC2)cc1 | – | – | – | – | 54 | – | – | – | –
Cn1c(O)c(N=NC(=O)C2COc3ccccc3O2)c2ccccc21 (stereo not drawn) | – | – | – | – | – | – | · | · | ·
COc1ccc(OCC(O)COc2ccc(OC)cc2)cc1 | – | – | – | – | 71.5 | – | 60.2 | – | –
O=[N+]([O-])c1ccc(S(=O)(=O)NCCc2ccncc2)cc1 | – | – | – | – | – | – | · | · | ·
CCOC(=O)[C@]12CCC=C1N(Cc1ccco1)C(=O)[C@H](CC(=O)N1CCCCC1)C2 | · | · | · | · | – | · | · | · | ·
CCc1ccc(S(=O)(=O)N2CCN(C(=O)c3cccnc3)CC2)cc1 | – | – | – | – | – | – | · | · | ·
O=C(c1ccc(Cl)cc1)c1oc2ccccc2c1CS(=O)c1ccc(Cl)cc1 (stereo not drawn) | – | – | – | – | 51.8 | – | 50.6 | – | –
COc1cccc(-c2cc3nc(-c4ccccc4)cc(N4CCCC(O)C4)n3n2)c1 (stereo not drawn) | – | – | – | – | 46.5 | – | – | – | –
COc1ccc(C2CCCN2C(=O)Nc2ccc(Cl)cc2)cc1OC (stereo not drawn) | – | – | – | – | 59.0 | – | – | – | –
COc1ccc(-c2cn3cccc(C)c3n2)cc1F | – | – | – | – | – | – | · | · | ·
COc1ccc(C(=O)C(/C=N/O)=N/Nc2ccc(F)cc2)cc1 | – | – | – | – | – | – | · | · | ·
COCc1ccc2oc(C(=O)O)cc2c1 | – | – | – | – | – | – | · | · | ·
Cn1cc(-c2csc(C(O)c3ccc(F)c(F)c3)n2)cn1 (stereo not drawn) | · | · | · | · | – | · | · | · | ·
COC(=O)CCSCC(=O)N1N=C(c2ccc(Br)cc2)CC1c1cccc(OC)c1OC (stereo not drawn) | – | – | – | – | – | – | · | · | ·
CCc1ccc(/C=N/NC(=S)NCCc2ccccc2)cc1 | – | – | – | – | 56.9 | – | – | – | –
CCn1cc(C(=O)NN)c(=O)c2cc(F)c(NC3CCCCC3)cc21 | – | – | – | – | 91 | – | 62 | – | –
SMILES | PfHsp90 yeast 2 | TIM10 inh | tim10-1 inh | tim23-1 inh | EBI2 antag | SKKanGAS inh | EBI2 antag conf | EBI2 ag | bGal cs
CSc1cccc(NC(=O)/C=C/c2ccc(Cl)cc2)c1 | – | – | – | – | 59.0 | – | 68.1 | – | –
Cc1nc(-c2cccc(NC(=O)c3ccco3)c2)cs1 | – | – | – | – | – | – | · | · | ·
CCCc1cc(NCCCn2ccnc2)n2nc(C)c(-c3ccccc3)c2n1 | – | – | – | – | – | – | · | · | ·
O=S(=O)(NCCc1ccc(Cl)cc1)c1cccc2cccnc12 | – | – | – | – | – | – | · | · | ·
CC(=O)c1ccc(NC(=O)C(C)n2nc(-c3ccccc3)c3cc(Cl)ccc32)cc1 (stereo not drawn) | – | – | – | – | 44 | – | – | – | –
O=C(/C=C/c1ccc(Br)cc1)N1CCN(Cc2ccccc2)CC1 | – | – | – | – | 96.0 | – | 85.3 | – | –
CCOc1ccc(N2CC(C(=O)NCCc3c[nH]c4ccc(OC)cc34)CC2=O)cc1 (stereo not drawn) | – | – | – | – | – | – | · | · | ·
COc1ccc(OC)c(C2=Nn3c(nnc3-c3cccc(OC(C)C)c3)SC2)c1 | · | – | – | – | 46.0 | – | – | – | –
c1ccc(COc2cccc(-c3cc4nc(NCCc5ccncc5)ccn4n3)c2)cc1 | · | · | · | · | 46.6 | · | – | – | –
O=C(COC(=O)c1cc(F)cc(F)c1)NCCCc1ccccc1 | – | – | – | – | – | – | · | · | ·
COc1ccc(-c2csc3ncnc(N4CCN(c5cccc(C)c5C)CC4)c23)cc1 | – | – | – | – | 48.8 | – | – | – | –
Nc1[nH]c(C(=O)c2ccccc2)c(-c2ccc(C(F)(F)F)cc2)c1C(=O)NCc1ccc(Cl)cc1Cl | · | · | · | · | – | · | · | · | ·
CC(C)CN1CCC(C(=O)NC(c2ccc(F)cc2)c2ccc3ccccc3n2)CC1 (stereo not drawn) | · | · | · | · | – | · | · | · | ·
O=C(Nc1cccc(OC(F)(F)F)c1)c1ccc(-c2cccnc2)c2ccoc12 | · | · | · | · | 38 | · | – | – | –
CC1(OC(=O)c2ccco2)C(=O)C=C2C=C(c3ccsc3)OC=C2C1=O (stereo not drawn) | · | – | – | – | · | – | · | · | ·
CCCCC[C@@H](C)N1C[C@@H](COCc2ccccc2)Oc2cc(N3CC[C@H](O)C3)ccc2S1(=O)=O | · | · | · | · | 53 | · | – | – | –
CCN(CC)S(=O)(=O)c1ccc(N2CCCC2)c(NC(=O)c2ccc(N3CCCC3=O)cc2)c1 | · | – | – | – | – | – | · | · | ·
COc1ccc(/C=C/CN2CCC(C(=O)NC(c3ccc(F)cc3)c3ccc4ccccc4n3)CC2)cc1 (stereo not drawn) | · | · | · | · | 59.9 | · | – | – | –
CCn1c2ccccc2c2cc(NC(=O)C(C)Oc3ccc(OC)cc3)ccc21 (stereo not drawn) | – | – | – | – | – | – | · | · | ·
